PubChem BioAssay AID1508625 (Wald Lab, School of Medicine, Case Western Reserve …, 2021)

Assay: small molecules boosting NK-mediated OVCAR3 lysis – imaging, primary NK cells, calcein-AM imaging, primary screen (AID 1508625);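 also: compound given to NK cells 16 h before adding targets at 1.5 to 1 ratio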;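 as to z-score: more negative robust z means stronger NK killing of tumor cells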
Conditions: OVCAR3 lysis by primary NK cells, at 5 µM; z-score: measured here: robust Z-score, single-point normalisation

Row | Structure (SMILES) | corrected activity, negative = more killing | z-score
1 | CCOc1cc(C(=S)N2CCCCC2)ccc1OC(=O)c1ccc(OC)cc1 | -5.85% | -2.2
2 | Nc1nc(OCC(F)(F)F)cc(OCC(F)(F)F)n1 | -6.92% | -1.46
3 | COc1ccc(CNC(=O)CCN2C(=O)C3C4C=CC(CC4)C3C2=O)cc1 (configuration not stated) | -5.25% | -1.67
4 | COc1ccccc1CN1CCN(C2CCN(Cc3ccccc3)CC2)CC1 | 0.136% | 0.0605
5 | O=C(c1oc(=O)c2ccccc2c1-c1ccccc1)N(CCc1ccccc1)Cc1ccccc1 | -5.06% | -1.24
6 | O=C(COc1ccc(Cl)cc1)N1CCN(C(=O)c2ccccc2F)CC1 | -1.94% | -0.865
7 | Cc1c(C(=O)Oc2cccc3ccccc23)cccc1[N+](=O)[O-] | -7.35% | -2.77
8 | O=C(Nc1ccc(Br)cc1)c1ccccc1I | -1.25% | -0.444
9 | O=C1OC(c2cccc(Cl)c2)=NC1=Cc1ccc(F)cc1 | -4.47% | -1.9
10 | COc1cc2c(cc1NC(=O)C(C)c1ccc([N+](=O)[O-])cc1)oc1ccccc12 (configuration not stated) | -2.25% | -1.25
11 | Cc1ccccc1C(=O)Nc1ccc(C(=O)O)cc1NC(=O)c1ccccc1C | -0.368% | -0.197
12 | O=C(O)c1cc(Cl)ccc1NS(=O)(=O)c1ccc(Cl)cc1 | -1.75% | -0.369
13 | O=C(NN=Cc1c(Br)cc(Br)c(O)c1Br)c1ccncc1 | -1.17% | -0.607
14 | Cc1ccc(C(=O)Oc2ccc(C(=S)N3CCOCC3)cc2)cc1 | -4.83% | -1.5
15 | Cc1cc(NC(=O)CSc2nc3ccc(Br)cc3c3nc4ccccc4n23)no1 | -5.14% | -1.36
16 | CCC(=O)c1ccc(OCC(=O)O)c(OC)c1 | -0.458% | -0.171
17 | COC(=O)c1cc(NC(=O)C2(S(=O)(=O)c3ccc(C)cc3)CC2)cc(C(=O)OC)c1 | -4.1% | -1.16
18 | COc1ccc(C)cc1NC(=O)c1cc(S(=O)(=O)NC2CCCCC2C)ccc1F (configuration not stated) | -0.89% | -0.24
19 | Cn1c(SCC(=O)Nc2cc(C(F)(F)F)ccc2Cl)nc2c([nH]c3ccccc32)c1=O | -6.37% | -1.58
20 | COc1ccc(OC)c(-n2c(=S)[nH]c3cc(C(=O)Nc4ccc5c(c4)CCC5)ccc3c2=O)c1 | -3.65% | -1.16
21 | COc1ccc(C(=O)N2CCN(CC=Cc3ccccc3)CC2)cc1 | -1.03% | -0.422
22 | CCCCN(C(=O)c1cnc2n(c1=O)CCS2)c1ccccc1 | -5.28% | -1.68
23 | O=C(CSc1nc2cc3c(cc2c(=O)n1Cc1ccco1)OCO3)NCc1ccccc1 | -4.67% | -1.24
24 | O=[N+]([O-])c1ccc(Nc2ncnc3ccccc23)cc1 | -1.89% | -1.01

Row | Structure (SMILES) | corrected activity, negative = more killing | z-score
25 | COc1ccccc1CNC(=O)C1CCN(S(=O)(=O)c2cccc3nonc23)CC1 | -5.24% | -1.49
26 | COc1ccc(C=NNC(=O)c2cc(C34CC5CC(CC(C5)C3)C4)[nH]n2)cc1O | 0.0734% | 0.0321
27 | Cc1noc(C)c1S(=O)(=O)Nc1ccc(C(=O)Nc2cccc(Cl)c2)cc1 | -7.43% | -1.82
28 | O=C(c1ccc2c(=O)n(Cc3ccco3)c(=S)[nH]c2c1)N1CCOCC1 | -3.78% | -1.2
29 | COc1ccccc1C(=O)N1CCN(S(=O)(=O)c2ccc(C)cc2)CC1 | -3.03% | -1.35
30 | CC(C(=O)O)N1C(=O)C2C3CCC(C3)C2C1=O (configuration not stated) | 1.01% | 0.359
31 | CCCCNC(=O)c1cc(Nc2ccc(CC)cc2)nc2ccccc12 | -8.29% | -2.03
32 | COc1ccc(C)cc1NC(=O)c1sc2nc(C)nc(N3CCCCC3C)c2c1C (configuration not stated) | -3.27% | -1.75
33 | CC1=NNC(=O)C1CCC(=O)NN=Cc1ccncc1 (configuration not stated) | -4.86% | -2.12
34 | Clc1ccc(OCCN2CCc3ccccc3C2)cc1 | -1.86% | -1.03
35 | Cc1ccc(Cn2c3[n+](c4ccccc42)CC(O)CS3)cc1 (configuration not stated) | -3% | -1.55
36 | Cc1cc(C)c(CSc2nnc(C)s2)c(C)c1 | -5.76% | -1.78
37 | Cc1ccc(Cl)cc1-n1c(CCC(=O)O)ccc1-c1ccccc1 | 1.25% | 0.373
38 | O=C(Nc1nc2ccccc2s1)C(=O)Nc1nc2ccccc2s1 | 0.998% | 0.309
39 | CCCCOc1ccc(C(=O)N2CCN(C(=O)N(C)C)CC2)cc1 | -0.23% | -0.128
40 | N#Cc1cccn1Cc1ccccc1Cl | -4.07% | -1.1
41 | O=C(Nc1ccc2c(c1)OCCO2)c1cc2cc3ccc(Cl)cc3nc2o1 | -3.48% | -0.854
42 | Cc1c(NC(=O)CCCCCN2C(=O)c3ccccc3C2=O)c(=O)n(-c2ccccc2)n1C | -6.57% | -2.47
43 | COc1ccc(-n2c(=S)[nH]c3cc(C(=O)O)ccc3c2=O)c(OC)c1 | -4.6% | -1.46
44 | CC(C)Oc1ccc(CNC2CCOC(C)(C)C2)cc1 (configuration not stated) | -3.04% | -1.2
45 | O=C(NN=Cc1ccncc1)c1n[nH]c2c1CCC2 | -1.79% | -0.783
46 | O=c1c2cc(N3CCCCC3)ccc2[nH]c(=S)n1Cc1ccccc1 | -6.78% | -1.8
47 | O=C(CSc1nnc(-c2cccc(Br)c2)o1)c1ccc2c(c1)CCCC2 | -3.57% | -1.33
48 | CC(=O)Nc1ccc(NC(=O)CC2OCC3CCCCN3C2=O)cc1 (configuration not stated) | -5.1% | -1.95

Row | Structure (SMILES) | corrected activity, negative = more killing | z-score
49 | CC(=O)c1ccc(NC(=O)c2ccc(N)cc2)cc1 | -8.59% | -1.81
50 | CCCCn1c(=S)[nH]c2cc3ccccc3cc2c1=O | -1.52% | -0.403
51 | CC1CCCN(c2ncnc3scc(-c4ccccc4)c23)C1 (configuration not stated) | -2.34% | -0.85
52 | COc1ccc(CNC(=O)Cn2c(=S)[nH]c3ccccc3c2=O)cc1 | -4.59% | -1.22
53 | CCOc1ccc2nc(SCC(=O)Nc3ccccc3Oc3ccccc3)sc2c1 | -3.99% | -1.24
54 | CCOC(=O)c1ccc(NC(=O)c2cnc3n(c2=O)CCS3)cc1 | -6.64% | -2.11
55 | CCOC(=O)C1=C(N)OC2=C(C(=O)CC(C)(C)C2)C1c1ccc(O)cc1 (configuration not stated) | -4.12% | -1.28
56 | Cc1ccc(-n2c(SCC(=O)Nc3cccc(F)c3)nc3c(c2=O)SCC3)cc1 | -3.47% | -0.864
57 | Cc1ccc(OCc2ccc([N+](=O)[O-])cc2)cc1C | -1.29% | -0.719
58 | CCOc1ccc(C2C(N3C(=O)c4ccc([N+](=O)[O-])cc4C3=O)C(=O)N2c2ccc(Cl)cc2)cc1 (configuration not stated) | 0.896% | 0.278
59 | Cc1cc(C)cc(-n2cnc3cc(C(=O)NC4CCCCCC4)ccc32)c1 | -4.5% | -1.21
60 | Cc1ccc(-c2cc(C(F)(F)F)n3ncc(C(=O)N4CCC(C)CC4)c3n2)cc1 | -5.63% | -1.79
61 | O=[N+]([O-])c1ccc(CNC2CCCC2)cc1 | -5.52% | -1.76
62 | CCCCOC(=O)c1ccc2c(c1)C(=O)N(c1cccc(Cl)c1)C2=O | -8.14% | -2.52
63 | Cc1ccc(S(=O)(=O)n2nc(OC(=O)c3ccc(C)c(C)c3)cc2N)cc1 | -5.25% | -1.67
64 | C=CCNC(=O)c1ccc2snnc2c1 | -1.6% | -0.478
65 | CCc1cccc(NC(=O)CN(C)S(=O)(=O)c2cccs2)c1 | -4.79% | -1.36
66 | Cc1ccccc1CSC1=NCCN1C(=O)c1ccc(OC(C)C)cc1 | -4.64% | -1.14
67 | CCOC(=O)C1CCN(c2ccc([N+](=O)[O-])cc2S(=O)(=O)N2CCOCC2)CC1 | -3.03% | -0.939
68 | CCOc1ccc(Br)cc1S(=O)(=O)N1CCN(c2ccc(C)cc2C)CC1 | -1.21% | -0.676
69 | O=C1C(=Cc2cccc([N+](=O)[O-])c2)Sc2ccccc21 | -3.79% | -1.61
70 | CCOc1ccc(-c2cc(=O)c3ccccc3o2)cc1 | -6.12% | -2.28
71 | O=C(Oc1ccc(C(=S)N2CCCCC2)cc1)c1ccccc1 | -2.77% | -0.857
72 | COCCCNC(=O)C1c2ccccc2C(=O)N(C)C1c1cccs1 (configuration not stated) | -4.54% | -1.13

Row | Structure (SMILES) | corrected activity, negative = more killing | z-score
73 | O=C(Oc1ccccc1C(=S)N1CCOCC1)c1ccc(Br)cc1 | -4.68% | -1.45
74 | N#Cc1c(NC(=O)CN2C(=O)C3CC=C(Cl)CC3C2=O)sc2c1CCC2 (configuration not stated) | -0.241% | -0.0746
75 | Brc1ccc(SCCc2nc3ccccc3o2)cc1 | -4.19% | -1.56
76 | CCC1CCCCN1C(=O)c1sc2ncn(Cc3ccccc3F)c(=O)c2c1C (configuration not stated) | -3.67% | -1.34
77 | COc1ccc(CNC(=O)CSc2nc3cc(C(F)(F)F)ccc3s2)cc1 | -4.55% | -2.53
78 | COc1cccc(Nc2ncnc3sc(C)c(S(=O)(=O)N4CCC(C)CC4)c23)c1 | -2.61% | -0.65
79 | Brc1cccc(-c2nnc3sc(CN4CCOCC4)cn23)c1 | -6.12% | -1.74
80 | COCCNCCCOc1cccc(Br)c1 | -1.7% | -0.634
81 | CCCSc1nc2c([nH]c3ccccc32)c(=O)n1-c1ccc(OC)cc1 | -5.59% | -1.39
82 | COc1c(Cl)cccc1NC(=O)c1cccc2ccccc12 | -3.52% | -1.31
83 | CC(=O)Nc1ccc(S(=O)(=O)NCc2ccc(C(=O)O)cc2)cc1 | -5.84% | -1.58
84 | O=C1OC(c2ccccc2Cl)=NC1=Cc1ccccc1F | -3.5% | -1.49
85 | O=C(COc1ccccc1Br)NN=Cc1ccccc1Br | -7.58% | -2.41
86 | C#CCN1C(=O)C(O)(CC(=O)c2ccc(OC)c(OC)c2)c2cc(Br)ccc21 (configuration not stated) | -5.04% | -1.51
87 | CCCCNC(=O)c1c[nH]c2ccc(S(=O)(=O)Nc3cccc(SC)c3)cc2c1=O | -1.92% | -0.471
88 | COc1ccccc1CNc1nc(-c2ccc(Br)cc2)nc2ccccc12 | -2.39% | -1.28
89 | N#Cc1c2c(c(-n3ccnc3)n3c1nc1ccccc13)CCC2 | -2.49% | -0.772
90 | O=[N+]([O-])c1ccc(OCCCN2CCNCC2)cc1 | -3.62% | -2.02
91 | Cc1sc(NC(=O)C2c3ccccc3Oc3ccccc32)c(C(N)=O)c1C | -5.26% | -2.16
92 | CC(C)NC(=O)CC(=O)NN=C1CCCC1 | -6.06% | -2.58
93 | CCCOc1ccc(C(=O)Nc2ccc3oc(-c4ccccc4)nc3c2)cc1 | -3.03% | -1.07
94 | CCSc1nnc(NC(=O)CSc2nc3c(c(=O)n2-c2ccccc2OC)SCC3)s1 | -4.89% | -1.22
95 | NC(=O)c1ccccc1NC(=O)c1ccc(-c2cccc(Cl)c2)o1 | -6.51% | -1.94
96 | Cc1ccc(-c2sc3nc(-c4ccccc4)ccc3c2N)c(C)c1 | -3.23% | -1.23
